According to article PMC11062922 (Nature Chemical Biology, 2023):
Where two headings read alike, the source gives them in different places.

How the values were obtained:
Set-up in all cases: species or system human, MV4-11 + K-562 + COLO205 + SK-N-BE2 + OVCAR-8
[1] = test system: ATM; conditions: read-out: apparent Kd, compound concentrations: 100 nM and 1000 nM (sheet 'Samples'), n = 1
[2] = test system: EPHA2; conditions: read-out: apparent Kd, n = 1
[3] = test system: HCK; conditions: read-out: apparent Kd, compound concentrations: 100 nM and 1000 nM (sheet 'Samples'), n = 1
[4] = test system: SRC; conditions: read-out: apparent Kd, n = 1
[5] = test system: STK16; conditions: read-out: apparent Kd, compound concentrations: 100 nM and 1000 nM (sheet 'Samples'), n = 1
[6] = test system: ADCK1; conditions: read-out: apparent Kd, n = 1
[7] = test system: RIOK2; conditions: read-out: apparent Kd, n = 1
[8] = test system: PRKX; conditions: read-out: apparent Kd, compound concentrations: 100 nM and 1000 nM (sheet 'Samples'), n = 1
[9] = test system: TNIK; conditions: read-out: apparent Kd, n = 1
[10] = test system: CSNK1A1; conditions: read-out: apparent Kd, n = 1
[11] = test system: CDK17; conditions: read-out: apparent Kd, compound concentrations: 100 nM and 1000 nM (sheet 'Samples'), n = 1
[12] = test system: CSNK1E; conditions: read-out: apparent Kd, compound concentrations: 100 nM and 1000 nM (sheet 'Samples'), n = 1
[13] = test system: MARK2; conditions: read-out: apparent Kd; compound concentrations: 100 nM and 1000 nM (sheet 'Samples'), CATDS: 1.4475960848297199E-2; n = 1
[14] = test system: PHKG2; conditions: read-out: apparent Kd, n = 1
[15] = test system: PRKAA2; conditions: read-out: apparent Kd; compound concentrations: 100 nM and 1000 nM (sheet 'Samples'), CATDS: 4.4200978243391198E-2; n = 1
[16] = test system: ROCK2; conditions: read-out: apparent Kd; compound concentrations: 100 nM and 1000 nM (sheet 'Samples'), CATDS: 8.2952674328971108E-3; n = 1
[17] = test system: STK3; conditions: read-out: apparent Kd; compound concentrations: 100 nM and 1000 nM (sheet 'Samples'), CATDS: 4.2815354509816599E-2; n = 1
[18] = test system: MAPK8; conditions: read-out: apparent Kd, compound concentrations: 100 nM and 1000 nM (sheet 'Samples'), n = 1
[19] = test system: YES1; conditions: read-out: apparent Kd; compound concentrations:100 nM and 1000 nM (sheet 'Samples'); n = 1
[20] = compound concentrations:100 nM and 1000 nM (sheet 'Samples')

Cc1ccccc1-n1ncc(C(=O)c2ccccc2)c1N [RO1151248-000]
potency estimated from few doses ([1]; CATDS: 4.4938913040114402E-2): 0.302 µM
potency estimated from few doses ([2]; compound concentrations: 100 nM and 1000 nM (sheet 'Samples'), CATDS: 1.9884880942714601E-2): 1.44 µM
potency estimated from few doses ([3]; CATDS: 1.9651331650111199E-2): 1.48 µM
potency estimated from few doses ([4]; compound concentrations: 100 nM and 1000 nM (sheet 'Samples'), CATDS: 2.0715769219535499E-2): 1.29 µM
potency estimated from few doses ([5]; CATDS: 1.8222125974055099E-2): 1.86 µM

CN(c1ccc(NC(=O)NCCN2CCOCC2)cc1)c1ccnc(Nc2ccc(CS(C)(=O)=O)cc2)n1.Cl [GW830365A]
potency estimated from few doses ([6]; compound concentrations: 100 nM and 1000 nM (sheet 'Samples'), CATDS: 4.75269778892356E-2): 1.55 µM

CS(=O)(=O)Nc1ccc(-c2ccnc3[nH]ccc23)cc1 [GSK993273A]
potency estimated from few doses [7, 20]: 1.67 µM

O=C1N=C(NCc2cccs2)O/C1=C\c1ccc2ncccc2c1 [RO4624208-000]
potency estimated from few doses ([8]; CATDS: 5.4979506066670798E-2): 0.966 µM
potency estimated from few doses ([9]; compound concentrations: 100 nM and 1000 nM (sheet 'Samples'), CATDS: 4.4189138056131998E-2): 2.33 µM

CCCc1cc(N2CCCN(C)CC2)nc2sc3c(N)ncnc3c12 [BI00604564]
potency estimated from few doses ([6]; compound concentrations: 100 nM and 1000 nM (sheet 'Samples'), CATDS: 0.15175006426197701): 1.55 µM
potency estimated from few doses ([7]; compound concentrations: 100 nM and 1000 nM (sheet 'Samples'), CATDS: 0.19130476647028): 0.959 µM

Cc1cccc(Nc2nc(N[C@H]3CCNC3)ncc2C(N)=O)c1.Cl [GSK2197149A]
potency estimated from few doses [6, 20]: 1.56 µM
potency estimated from few doses [10, 20]: 1.56 µM
potency estimated from few doses [9, 20]: 1.59 µM

O=C(O)C(F)(F)F.O=C(O)C(F)(F)F.O=c1[nH]ccc2nc(N[C@@H]3CCCNC3)nc(Nc3ccc(S(=O)(=O)N4CCOCC4)cc3)c12.O=c1[nH]ccc2nc(N[C@@H]3CCCNC3)nc(Nc3ccc(S(=O)(=O)N4CCOCC4)cc3)c12 [GSK2177277A]
potency estimated from few doses ([11]; CATDS: 6.5557639532583699E-3): 1.38 µM
potency estimated from few doses ([10]; compound concentrations: 100 nM and 1000 nM (sheet 'Samples'), CATDS: 1.2484395279946501E-2): 0.15 µM
potency estimated from few doses ([12]; CATDS: 1.0000373505011199E-2): 0.274 µM
potency estimated from few doses ([3]; CATDS: 6.5481840851314196E-3): 1.39 µM
potency estimated from few doses [13]: 0.105 µM
potency estimated from few doses ([14]; compound concentrations: 100 nM and 1000 nM (sheet 'Samples'), CATDS: 8.6754793941291007E-3): 0.43 µM
potency estimated from few doses [15]: 0.0137 µM
potency estimated from few doses ([8]; CATDS: 7.1625839917235003E-3): 0.897 µM
potency estimated from few doses ([7]; compound concentrations: 100 nM and 1000 nM (sheet 'Samples'), CATDS: 6.0080792942577401E-3): 2.35 µM
potency estimated from few doses [16]: 0.503 µM
potency estimated from few doses ([5]; CATDS: 8.3784020222335102E-3): 0.485 µM
potency estimated from few doses [17]: 0.0144 µM
potency estimated from few doses ([9]; compound concentrations: 100 nM and 1000 nM (sheet 'Samples'), CATDS: 6.517178775647E-3): 1.42 µM

CN(C)CCNC(=O)Nc1ccc(N(C)c2ccnc(Nc3ccc(CS(C)(=O)=O)cc3)n2)cc1.Cl [GW830900A]
potency estimated from few doses [6, 20]: 0.0889 µM

NC(=O)c1cc(-c2ccccc2)cc2c(C3CCNCC3)c[nH]c12 [GSK301362A]
potency estimated from few doses [6, 20]: 1.52 µM

COc1cc(Nc2nccc(-c3cnn4ncccc34)n2)cc(OC)c1 [GW801372X]
potency estimated from few doses ([1]; CATDS: 3.2681942140962102E-2): 0.274 µM
potency estimated from few doses ([11]; CATDS: 1.7691642172044799E-2): 1.92 µM
potency estimated from few doses ([18]; CATDS: 2.2830325415810902E-2): 0.746 µM
potency estimated from few doses ([7]; compound concentrations: 100 nM and 1000 nM (sheet 'Samples'), CATDS: 1.79748800643771E-2): 1.79 µM
potency estimated from few doses ([5]; CATDS: 1.87533606847229E-2): 1.5 µM

c1cnn2ncc(-c3ccnc(Nc4ccc5c(c4)OCCO5)n3)c2c1 [GW806290X]
potency estimated from few doses ([6]; compound concentrations: 100 nM and 1000 nM (sheet 'Samples'), CATDS: 2.0516224728304101E-2): 1.82 µM
potency estimated from few doses ([10]; compound concentrations: 100 nM and 1000 nM (sheet 'Samples'), CATDS: 2.11429118311642E-2): 1.62 µM
potency estimated from few doses ([12]; CATDS: 2.4076386460309102E-2): 1.05 µM
potency estimated from few doses ([18]; CATDS: 3.07479356857355E-2): 0.532 µM
potency estimated from few doses ([7]; compound concentrations: 100 nM and 1000 nM (sheet 'Samples'), CATDS: 4.9537974032322102E-2): 0.183 µM

CC(=O)N[C@@H](Cc1ccc(OP(=O)(O)O)cc1)C(=O)N[C@H]1CCC(=O)N2CCC[C@@H](C(=O)NCc3ccc(Cl)cc3)N2C1=O [RO0325308-000]
potency estimated from few doses [2, 20]: 1.13 µM
potency estimated from few doses [14, 20]: 1.88 µM
potency estimated from few doses [7, 20]: 0.141 µM
potency estimated from few doses [4, 20]: 1.04 µM
potency estimated from few doses [19]: 1.03 µM
